Screening results from PubChem BioAssay.
RTF Ca sens inh: cardiac RTF calcium sensitivity inhibitors, primary screen, biochemical, IANBD-TnC fluorescence, EC70 calcium; inhibition, % at 7.15 µM; actives 0.12% (n = 340,000); Troponin I, cardiac muscle (Homo sapiens) + Troponin T, cardiac muscle (Homo sapiens) + …; IANBD-labeled cardiac RTF, Ca2+ fluorescence;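 active = inhibition above the mean inhibition of all tested compounds plus 3 SD, cut at about 17% in these data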;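 also: assay run at fixed EC70 calcium of 1.6 mM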
CRFR2-BP ag: agonists of CRF-BP/CRF-R2 complex, primary screen, cell-based, HEK293, calcium dye fluorescence, uHTS; activation, % at 13.2 µM; actives 0.46% (n = 350,000); calcium dye fluorescence (FLIPR); percent of saturating CRF peptide response; CRF-binding protein / CRF receptor 2 complex (human);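 active = activation of at least 50%, plus an integration ratio under a set limit after plate pattern correction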
RTF Ca sens act: cardiac RTF calcium sensitivity activators, primary screen, biochemical, IANBD-TnC fluorescence, EC20 calcium. Troponin I, cardiac muscle (Homo sapiens) + Troponin T, cardiac muscle (Homo sapiens) + …. IANBD-labeled TnC RTF fluorescence at EC20 calcium; 0% EC20 calcium, 100% full calcium. activation, % at 7.2 µM. actives 0.24% (n = 340,000). AID 493008, 2010;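 active = activation above the mean over all tested compounds plus 3 SD, cut at about 30% in these data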;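 also: rise in fluorescence read as greater calcium sensitivity of cardiac thin filaments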
CRFBP-R2 block: antagonists of CRF-BP/CRF-R2 complex, primary screen, cell-based, HEK293, calcium dye fluorescence, uHTS. CRF-induced calcium fluorescence. actives 0.59% (n = 350,000). inhibition, % at 11.8 µM;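 active = inhibition of the ligand-induced calcium signal above about 50% at the single tested concentration, limit read from the data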
IDE act: human IDE activators in live cells, primary screen, fluorescence polarization, HEK cells, FAbeta-B substrate. FAbeta-B cleavage; 0% vehicle, 100% cell-free pure enzyme wells. activation, % at 5.96 µM. actives 0.073% (n = 340,000). Insulin-degrading enzyme (Homo sapiens), P14735. AID 493087, 2011;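 active = activation above the mean of all tested compounds plus 3 SD, set per screening campaign, cut at about 17% in these data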
IDE cell inh: human IDE inhibitors in live cells, primary screen, fluorescence polarization, HEK cells, FAbetaB substrate | actives 0.41% (n = 320,000) | Insulin-degrading enzyme (Homo sapiens), P14735 | FAbetaB cleavage | inhibition, % at 5.59 µM;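 active = percent inhibition above the average of all tested compounds plus 3 SD, set per screening campaign, cut at about 16% in these data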;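 also: IDE supplied by intact live HEK cells; FP after avidin binding of uncleaved biotin substrate so inhibition keeps polarization high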
Numbers stand for hits. Most compounds without a hit are left out; they make up all but 1.5% or so of the library.

For O=C(c1cnn(C(=O)c2ccco2)c1)c1cc(Cl)cc(Cl)c1O the results were RTF Ca sens inh inactive, CRFR2-BP ag inactive, RTF Ca sens act inactive, CRFBP-R2 block inactive, IDE act inactive and IDE cell inh inactive.
`CC1(C(=O)O)CCC(C(=O)Nc2cccc(F)c2)C1(C)C` (centres undefined) gave RTF Ca sens inh inactive, CRFR2-BP ag inactive, RTF Ca sens act inactive, CRFBP-R2 block inactive, IDE act inactive and IDE cell inh inactive.
For COc1ccc(/C=c2\s/c(=C\C(=O)C(C)(C)C)[nH]c2=O)cc1O the results were RTF Ca sens inh inactive, CRFR2-BP ag inactive, RTF Ca sens act inactive, CRFBP-R2 block inactive, IDE act inactive and IDE cell inh inactive.
COc1cc(NC(=O)c2ccc3c(c2)C(=O)N(CCC(C)C)C3=O)c(C(=O)O)cc1OC was read as RTF Ca sens inh inactive, CRFR2-BP ag inactive, RTF Ca sens act inactive, CRFBP-R2 block 51, IDE act inactive and IDE cell inh inactive.
For COc1ccc(OC)c(NC(=O)C(=O)NNC(=O)C23CC4CC(CC(C4)C2)C3)c1 the results were CRFR2-BP ag 55.0, CRFBP-R2 block inactive and IDE cell inh inactive.
For COc1cc(OC)c(NC(=O)CN(C)S(=O)(=O)c2ccc(-c3ccc(=O)[nH]n3)s2)cc1Cl the results were RTF Ca sens inh inactive, CRFR2-BP ag inactive, RTF Ca sens act inactive, CRFBP-R2 block inactive, IDE act inactive and IDE cell inh inactive.
CC(=O)Nc1cccc(OC(=O)c2ccoc2C)c1 was read as RTF Ca sens inh inactive, CRFR2-BP ag 115, RTF Ca sens act inactive, CRFBP-R2 block inactive, IDE act inactive and IDE cell inh inactive.
O=[N+]([O-])c1ccc(O)c(/C=N\N=C2c3ccccc3-c3ccccc32)c1 was read as RTF Ca sens inh inactive, CRFR2-BP ag 84, RTF Ca sens act inactive, CRFBP-R2 block 74, IDE act inactive and IDE cell inh inactive.
For CCOC(=O)C1CCN(C(=O)c2ccc(S(=O)(=O)Nc3ccccc3Cl)cc2)CC1 the results were RTF Ca sens inh inactive, CRFR2-BP ag inactive, RTF Ca sens act inactive, CRFBP-R2 block inactive and IDE act inactive.
`CSc1ccccc1OCc1cc(C(=O)NCCn2nc(C)cc2C)no1` gave RTF Ca sens inh inactive, CRFR2-BP ag inactive, RTF Ca sens act inactive, CRFBP-R2 block inactive, IDE act 34.0 and IDE cell inh inactive.
For Cc1cc(-c2ccc(N3CCOCC3)cc2)nc2ccccc12 the results were RTF Ca sens inh inactive, CRFR2-BP ag 58, RTF Ca sens act inactive, CRFBP-R2 block inactive, IDE act inactive and IDE cell inh inactive.
Screening CC1(C)CC[C@]2(C(=O)O[C@@H]3OC(CO)[C@@H](O)[C@H](O)[C@H]3O)CC[C@]3(C)C(=CCC4[C@@]5(C)CC[C@H](O[C@@H]6OC(C(=O)O)[C@@H](O)[C@H](O)[C@H]6O)C(C)(C)C5CC[C@]43C)[C@@H]2C1 (some centres undefined) returned RTF Ca sens inh inactive, CRFR2-BP ag inactive, RTF Ca sens act inactive, CRFBP-R2 block inactive, IDE act inactive and IDE cell inh inactive.
For Cc1nn(-c2ccccc2)c(N2CCCC2)c1/C=N/Nc1ccc(S(=O)(=O)Nc2ccccc2)cc1[N+](=O)[O-] the results were RTF Ca sens inh inactive, CRFR2-BP ag inactive, RTF Ca sens act inactive, CRFBP-R2 block inactive, IDE act inactive and IDE cell inh inactive.
CCN1C(Nc2ccccc2)=NC[C@@H]1CC(C)C was read as RTF Ca sens inh inactive, CRFR2-BP ag inactive, RTF Ca sens act inactive, CRFBP-R2 block inactive, IDE act inactive and IDE cell inh inactive.
For Clc1ccc(C2=CC(c3ccco3)n3ncnc3N2)cc1 (centres undefined) the results were RTF Ca sens inh inactive, CRFR2-BP ag 348.7, RTF Ca sens act 217.4, CRFBP-R2 block inactive, IDE act inactive and IDE cell inh inactive.
N#Cc1c(-c2cccs2)nc(SCc2ccc(Cl)cc2)[nH]c1=O was read as RTF Ca sens inh inactive, CRFR2-BP ag inactive, RTF Ca sens act inactive, CRFBP-R2 block 55 and IDE act inactive.
